HTT ATP protect: protects HTT-Q103 PC12 cells, measured by ATP. PC12 HTT-Q103 induced, cytoprotection, ATP luminescence, 40 h. 0.14% of 230,000 active. Potency, µM (series often up to 56.4 µM), for inactives: cytoprotection (ATP increase), most hits filed as activators; note: % of control where 0% means no effect; nearly all actives have a fitted effect of over 45% in size
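Rat PC12, Q103 Htt exon1-GFP fusion, ecdysone promoter; tebufenozide inducer 100 nM final; compound titration; qHTS, 1500 cells/well; ATPlite luminescent read.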
L3MBTL1 block: blocks human L3MBTL1 | Q9Y468 | AlphaScreen L3MBTL1–H3K9me1 peptide binding | Potency, µM (doses to about 57.1 µM), without a hit: top-dose activity, negative = inhibition, usual class: inhibitors | 0.66% of 230,000 active | AID 485360; note: % is set by controls: 0 for no effect and ±100 for the full control effect; nearly all actives have a fitted effect of over 60% in size
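AlphaScreen proximity signal between nickel-chelate acceptor and streptavidin donor beads (final 10 ug/mL) reports binding of 50 nM L3MBTL1 to 75 nM biotin-H3 K9me1 peptide; complex incubated with compounds 30 min at room temperature; cefsulodin titration as control.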
KDM4E inh: blocks human JMJD2E demethylase activity; Potency, µM (highest dose often 57.1 µM), for inactives: top-dose activity change, negative = inhibition, most hits filed as inhibitors; 1.6% of 230,000 active; B2RXH2; JMJD2E catalytic domain, FDH-coupled NADH fluorescence (FDH is formaldehyde dehydrogenase);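 note: 0% = wells with enzyme and -100% = buffer wells without enzyme; nearly all actives have a fitted effect of over 50% in size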
Target sequence (B2RXH2 1-337 limits assumed): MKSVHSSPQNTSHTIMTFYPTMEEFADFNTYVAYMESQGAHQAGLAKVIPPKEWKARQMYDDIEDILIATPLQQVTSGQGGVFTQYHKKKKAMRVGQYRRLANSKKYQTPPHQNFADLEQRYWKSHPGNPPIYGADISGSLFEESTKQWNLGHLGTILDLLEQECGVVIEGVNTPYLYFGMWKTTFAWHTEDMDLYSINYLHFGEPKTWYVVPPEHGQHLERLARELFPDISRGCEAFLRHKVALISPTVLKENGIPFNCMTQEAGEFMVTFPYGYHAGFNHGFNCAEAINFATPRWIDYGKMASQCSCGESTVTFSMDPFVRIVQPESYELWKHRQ
HttQ103 aggreg: inhibitors of mutant huntingtin aggregate formation in PC12 cells; 1.1% of 220,000 active; Potency, µM (top dose mostly 46.1 µM), inactives show at the top dose activity change, negative = inhibition, actives largely listed as inhibitors; AID 1688; PC12 HttQ103-GFP aggregates, Acumen cytometry, 40 h; note: % is set by controls: 0 for no effect and ±100 for the full control effect; nearly all actives have a fitted effect of over 60% in size
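PC12/HTTQ103-GFP, ecdysone-inducible; teb 100 nM; cpd qHTS titration; GFP aggregates read on laser cytometer, Ex 488/Em 500-530 nm.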
Numbers without * were called inactive; ? = inconclusive; · = no result given; ! = not confirmed by another sample; [ ] = dose if it differs, or a comment. The list is not random: actives were taken first. Their share in the collection is about 1.8%. Unless noted, calls come from the whole dose curve; as a rule, active = well fitted curve in the direction sought with a large enough effect; inconclusive = small, poorly fitted or top-dose-only effect, or another doubt; inactive = no such curve, though single readings can be large; an effect the other way counts as inactive or inconclusive. Potency is the fitted concentration of half-maximal effect.

SMILES	HTT ATP protect	L3MBTL1 block	KDM4E inh	HttQ103 aggreg
CCOC(=O)c1c(C)oc2c1c1c(c3ccccc32)OCN(Cc2cccnc2)C1	-17%	-3%[11.4 µM]	?	12%
O=C(CSc1nc2ccccc2o1)N/N=C/c1ccc(O)c(O)c1	-28%[10 µM]	·	11µM*	-2%[9.22 µM]
C=CCOc1c(CNc2ccc3[nH]c(=O)[nH]c3c2)cccc1OC	38%[10 µM]	-1%	20µM*	12%[9.22 µM]
CCOC(=O)c1cnc(-n2nc(C)cc2C)[nH]c1=O	-2%[10 µM]	5%	?	-6%[9.22 µM]
CC(C)Cn1c(/C=N/Nc2nc3ccccc3[nH]2)nc2ccccc21	-40%[10 µM]	?	?	6.3µM*
COc1ccc2cc3c(N)nn(C(=O)Cc4ccc(Cl)cc4)c3nc2c1	15%	2%	?	7.9µM*
CCCCNC(=S)Nc1cccc2cnccc12	20%[10 µM]	-4%	-6%	?
O=C1C2C3C=CC(C3)C2C(=O)N1/N=C/c1cc(Br)cc([N+](=O)[O-])c1O (stereo not drawn)	-4%[10 µM]	-4%	5%	13µM*
CC(C)CC1NC(=O)C(CCCN)NC(=O)C(C(C)C)NC(=O)C2CCCN2C(=O)C(Cc2ccccc2)NC(=O)C(CC(C)C)NC(=O)C(CCCN)NC(=O)C(C(C)C)NC(=O)C2CCCN2C(=O)C(Cc2ccccc2)NC1=O (stereo not drawn)	-35%	·	25µM*	?
O=C(OCC(=O)N1CCN(C(=O)c2ccco2)CC1)c1cc(-c2ccco2)nc2ccccc12	-16%	8.9µM*	?	13%
CN(C)N=Nc1ccc(S(N)(=O)=O)cc1	-7%[10 µM]	10%	5%	-17%[9.22 µM]
Cc1ccc2nc(NC(=O)C3CCN(S(=O)(=O)c4cccs4)CC3)sc2c1	3.5µM*	1%	-15%	-24%
Cc1ccc(C(NC(=O)C(C)C)c2cc([N+](=O)[O-])c3cccnc3c2O)cc1 (stereo not drawn)	-33%[10 µM]	25µM*	20µM*	20µM*
CC(=O)N(Cc1ccc(F)cc1)c1cccc(C)c1C	-30%	-2%	-5%	-3%[9.22 µM]
CCn1cc(C(=O)O)c(=O)c2cc(F)c(N3CCN(S(=O)(=O)c4ccc(NC(=O)OC)cc4)CC3)cc21	-11%[10 µM]	-27%	?	32µM*
CCCn1c(-c2nonc2N)nc2ccccc21	3%[10 µM]	6%	-3%	13µM*
N[C@@H](Cc1ccc(O)c(O)c1)C(=O)O	-9%[40.3 µM]	·	13µM*	·
Cc1ccc(/C=N/Nc2nncc(-c3ccccc3)n2)o1	-31%	-5%	-5%	13%
COc1ccc(/C=C2\CCc3ccccc3C2=O)cc1Cn1nc(C)cc1C	-14%	·	-6%	25µM*
CC(C)(C)c1nnc(N/N=C/c2ccccc2)n(N)c1=O	9%[10 µM]	0%	-5%	-3%
O=C(NC(=S)Nc1cccc(NC(=S)NC(=O)c2ccco2)n1)c1ccco1	-30%[10 µM]	9%	-13%	?
COc1cc(/C=N/Nc2ccc(F)cc2F)cc(OC)c1O	7%[0.074 µM]	-17%	7.9µM*	?
CCc1cccc2c3c([nH]c12)[C@](CC)(CC(=O)O)OCC3	24%[1.9 µM]	·	·	·
Cc1ccc(NC(=S)NNc2ncc(C(F)(F)F)cc2Cl)cc1	12%[10 µM]	7%	-10%	-20%
CC(/C=N/n1c(-c2cccnc2)n[nH]c1=S)=C\c1ccccc1	-33%	-5%	?	?
SMILES	HTT ATP protect	L3MBTL1 block	KDM4E inh	HttQ103 aggreg
O=C(c1csnn1)N1CCC2(CC1)CCN(c1ccccn1)CC2	-50%	·	·	·
O=C(/C=C/c1ccc2c(c1)OCO2)c1cccs1	-21%[1.9 µM]	·	22µM*	·
CCC(=O)N1CCN(c2cc3c(cc2F)c(=O)c(C(=O)O)cn3CC)CC1	4%[10 µM]	·	·	·
COc1cccc(Cn2c(=O)c(-c3cccc(C#N)c3)nc3cnc(N4CCOCC4)nc32)c1	-83%	·	·	·
Cc1nc2scc(-c3ccc(C(C)(C)C)cc3)c2c(=O)n1N	-76%	-6%	4%	?
C[C@@H]1Nc2ccc(Cl)cc2S(=O)(=O)N1	-11%	·	?	·
Cc1cc2c(nc1C)CCCN2C[C@@H](O)CN1CCN(C)CC1	-8%[10 µM]	·	·	·
Cc1cccc(CSC(=N)N)c1	5%[10 µM]	4%	4%	-6%
CO[C@H](C(=O)[C@@H](O)[C@@H](C)O)C1Cc2cc3cc(O[C@H]4C[C@@H](O[C@H]5C[C@@H](O)[C@H](O)[C@@H](C)O5)[C@@H](O)[C@@H](C)O4)c(C)c(O)c3c(O)c2C(=O)[C@H]1O[C@H]1C[C@@H](O[C@H]2C[C@@H](O[C@H]3C[C@](C)(O)[C@H](O)[C@@H](C)O3)[C@H](O)[C@@H](C)O2)[C@H](O)[C@@H](C)O1 (stereo partly drawn)	-63%	·	·	0.22µM*
CCOC(=O)Nc1sc2c(c1C(=O)OCC)CCC2	-1%	·	1%	5%[9.22 µM]
Cc1[nH]c2ccccc2c1CN1CCC(Cc2ccccc2)CC1	-138%	1%	25µM*	?
CCCCCCn1c(NCC)nc2c1c(=O)n(C)c(=O)n2C	-42%[0.074 µM]	9%	-18%	4µM*
O=C1C(O)=C(O)C(=O)C(O)=C1O	?	·	13µM*	17%
O=c1[nH]c(=O)n([C@H]2C[C@H](O)[C@H](CO)O2)cc1/C=C\Br	-7%[1.9 µM]	·	·	·
Oc1ccc(NCc2ccccc2OCc2ccccc2)cc1	·	?	11µM*	17%
NS(=O)(=O)c1ccc(N=Nc2c(=O)[nH]n3c(=O)c4c([nH]c23)CCCC4)cc1	0%[10 µM]	-1%	28µM*	-2%[9.22 µM]
CCOC(=O)CCN1C(=O)[C@H]2[C@@H]3[C@H](O)[C@H](O)CC(=O)[C@H]3CC[C@H]2C1=O	-61%[10 µM]	·	·	·
COc1ccc(N(C(=O)CCl)C(C(=O)NCCc2ccccc2)c2cccs2)cc1Cl (stereo not drawn)	-40%[10 µM]	-7%	-5%	7%[9.22 µM]
CC(=O)N=C1SC2CS(=O)(=O)CC2N1c1ccc(-c2nc3ccc(C)cc3s2)cc1 (stereo not drawn)	-11%[10 µM]	-7%	?	-2%
COc1cc(OC)c2c(c1)OC1Cc3cc(OC)c(OC)cc3C2O1 (stereo not drawn)	-12%[10 µM]	·	-5%[11.4 µM]	·
Cc1ccc(NC(=O)C2=C(c3ccccc3)S(=O)(=O)CCS2(=O)=O)cc1	-133%	-11%	-1%	5µM*
C=CCN(c1ccccc1)S(=O)(=O)c1cccc(C(=O)Nc2ccncc2)c1	·	-4%	·	·
Cc1cc(=O)cc2oc3cc(N)c(-c4c(C)cc(O)cc4O)c(C)c3nc1-2	-18%[1.9 µM]	·	8.9µM*	·
c1ccc(C[n+]2cccc3c4ccccc4ccc32)cc1	-65%	6%	?	28µM*
C=C(C)C(=O)/C=C/c1ccc(Br)cc1	?	·	4%	·
SMILES	HTT ATP protect	L3MBTL1 block	KDM4E inh	HttQ103 aggreg
CC[C@@H](c1ccccc1)n1c(=O)n2n(c1=O)[C@H]1[C@H](O)[C@H]3O[C@@H]3/C(=N/OCc3ccccc3)[C@@H]1CC2	11%[10 µM]	·	·	·
CC(C)Cn1c(N)c(C(=O)COC(=O)CC23CC4CC(CC(C4)C2)C3)c(=O)n(C)c1=O	-8%[10 µM]	·	0%	7.1µM*
c1ccc2c(c1)OCC(c1csc3ncnc(N4CCOCC4)c13)O2 (stereo not drawn)	-2%	-3%	2%	13µM*
CC[n+]1ccc2cc(OC)c(OC)cc2c1Cc1ccc(OC)c(OC)c1	14%[10 µM]	14%	25µM*	17%[9.22 µM]
Cc1nc2sccc2c(=O)n1N	3.5µM*	·	7%	-22%
OCC1OC(c2ccccc2)C=CC1Oc1ccc(C2CCCC2)cc1 (stereo not drawn)	-28%[10 µM]	·	·	·

Screening data as filed in PubChem BioAssay.
